Measured values published in PubChem BioAssay AID1531 (NMMLSC, 2009).
Values joined by “and” are separate entries in the source; they are usually repeats but may differ in a detail not shown here. Identical values can stand only once. About 3,300 (1.1%) of roughly 290,000 compounds were called active. No stated cut-off is given here; in the data, active means binding response below about 67% or above about 130%; inconclusive means no clear call, values can overlap the other calls; inactive means in between. The sample as a whole holds a higher share of actives than the screen did.

biological target: Mitogen-activated protein kinase kinase kinase 2 (Homo sapiens) (UniProt Q9Y2U5); test: wildtype MEKK2 PB1-MEK5 interaction, increase or decrease – biochemical, multiplex bead flow cytometry, Alexa488-MEK5, primary screen (AID 1531); details: Alexa488-MEK5 binding to MEKK2 WT, at 10 µM, actives lie on both sides

Binding response (% of control), inactive:
C[C@H]1CC[C@]2(O[C@@H](CCO)C[C@@H](O)[C@@H]2O)O1 97%
COC(=O)c1ccccc1NC(=O)C1CCN(C(=O)N2CCOc3ccccc32)CC1 103%
CCCCC1(C(=O)OCC)NC(c2ccc(O)cc2)C2C(=O)N(c3ccccc3)C(=O)C21 (stereo not given) 99%
Cc1ccc(CN(N=Nc2nonc2N)c2nonc2N)c(C)c1 92%
COc1ccc(S(=O)(=O)N2CCOCC2)cc1C(=O)NC1CCCCC1 104%
COc1ccccc1CC(=O)NCCc1c[nH]c2ccccc12 101%
COc1ccc(CC(=O)Nc2cc(S(=O)(=O)N3CCCCC3)ccc2N2CCN(C)CC2)cc1 103%
Cc1ccc(C(CNC(=O)Nc2cccc(C)c2)N2CCN(C)CC2)cc1 (stereo not given) 104%
CCn1c(SCc2ccccc2)nc2cc(OC)c(OC)cc2c1=O 105%
O=C(COc1ccc([N+](=O)[O-])cc1)Nc1cccc(C(=O)Nc2ccccc2C(=O)O)c1 94%
COC(=O)c1ccc(Nc2ncnc3sccc23)cc1 102%
Clc1cccc(N=C2NN=C(c3ccc4c(c3)OCCO4)CS2)c1 97%
CC1CCC(NC(=O)c2ccc(N3CCCC3=O)cc2)CC1 (stereo not given) 105%
COc1ccc(CNC(=O)c2ccc(Br)s2)cc1OC 96%
O=C(Nc1ccc(Cl)c(Cl)c1)c1ccccc1NC(=O)C1CC=CCC1C(=O)O (stereo not given) 104%
C=Cn1cc[n+](CC(=O)c2ccc(OC)c(OC)c2)c1 96%
CCc1nnc(NC(=O)CCN(c2ccc(C)cc2)S(=O)(=O)c2ccccc2)s1 108%
COc1ccc(Nc2ncc(F)c(N3CCOCC3)n2)cc1 78%
COc1ccc(C=Nc2cccc3ncccc23)cc1 81%
Cc1ccccc1OCC(O)CN1CCN(c2ccccn2)CC1 (stereo not given) 99%
Cc1ccc(CNS(=O)(=O)c2ccc3c(c2)N(C)CCO3)cc1 94%
CSc1ccc(S(=O)(=O)N2CCC(C(=O)NCc3ccncc3)CC2)cc1 105%
COc1ccc(-c2[nH]ncc2CN(C)Cc2cccnc2)c(F)c1 102%
COc1ccc2[nH]c3nc(SCC(=O)NC4CC4)nnc3c2c1 104%
COc1ccc(NC(=O)NCCN2CCN(c3ccc(C)cc3)CC2)c(Cl)c1 113%
CC1(OC(=O)CCc2ccccc2)C(=O)C=C2C=C(c3ccc(C#N)cc3)N(CCc3ccccn3)C=C2C1=O (stereo not given) 111%
CCCCOc1ccc(C(=O)NCc2ccncc2)cc1 111%
COc1ccc(N=Cc2c(O)[nH]c3ccccc23)cc1OC 103%
O=C(NCCO)C(=O)NCC(c1ccc2c(c1)OCO2)N1CCN(c2ccc(F)cc2)CC1 (stereo not given) 99%
S=C(Nc1cccnc1)Nc1ccccn1 99%
CC(C)(C)c1ccccc1NC(=O)CN1C(=O)NC2(CCCC2)C1=O 100%
CCCCN(CCCC)CCCNC(=O)CN1C(=O)COc2ccc(S(=O)(=O)N3CCC(C)CC3)cc21 96%
CCCCOC(=O)Cn1c(=N)n(CCN(CC)CC)c2ccccc21 106%
NS(=O)(=O)c1cccc(NC(=O)CN2CCCc3ccccc32)c1 99%
CC(=O)c1ccc(S(=O)(=O)N(C)CCCC(=O)N(C)Cc2ccccc2F)cc1 105%
CCCOc1ccc(Cc2c(O)nc(N)[nH]c2=O)cc1C 105%
COc1cc(NC(=O)CCS(=O)(=O)c2ccc3c(c2)oc(=O)n3C)cc(OC)c1 100%
CC/S(CC1CC1(Cl)Cl)=N\S(=O)(=O)c1ccc(C)cc1 (stereo not given) 96%
O=C(/C=C/c1ccc(OCc2c(F)cccc2Cl)cc1)N1CCOCC1 74%
COc1ccc(NC(=O)CSc2nc3ccccc3c(=O)n2C)cc1 105%
NS(=O)(=O)c1ccc(-c2ccc(/C=C3\SC(=O)NC3=O)o2)cc1 102%
CC(C)(C)NC(=O)NC(=O)COC(=O)C1c2ccccc2Oc2ccccc21 100%
Cc1cccc(N(C(=O)c2csnn2)C(C(=O)NCc2ccccc2)c2ccncc2)c1 (stereo not given) 102%
C#CCOCCOCCOCCNc1nc(N2CCN(C(=O)[C@H](C(C)C)n3cc(CCO)nn3)CC2)nc(N2CCN(C(=O)[C@H](C(C)C)n3cc(CCO)nn3)CC2)n1 97%
CN1CCC(=O)N([C@H](CO)Cc2ccccc2)CC1 97%
CC1(C)C=Cc2c(ccc3c2OC[C@@H](c2ccc(O)cc2O)C3)O1 107%
O=C1N[C@H](Cc2ccccc2)C(=O)N[C@H]1Cc1cn(S(=O)(=O)c2ccccc2)c2ccccc12 102%
Cc1c(NC(=O)Nc2cccc([N+](=O)[O-])c2)c(=O)n(-c2ccccc2)n1C 103%
Cc1cccc(NC(=S)NCCc2ccc(Cl)cc2)c1C 106%
Cc1cc(C(=O)NC2CCN(Cc3ccccc3)CC2)n[nH]1 98%
COCCCNC(=O)[C@H]1N2C(=O)c3ccccc3C2SC1(C)C (stereo not given in full) 103%
Cc1c(C)c2ccc(OCC(=O)N3CCN(c4cccc(Cl)c4)CC3)cc2oc1=O 92%
COc1ccc(CN2CC[C@H]3C=CC[C@@H](C(=O)N4CCOCC4)[C@H]3C2=O)cc1OC 99%
Cc1cccc(OCC(O)CN2CCN(S(=O)(=O)c3ccc(C)cc3C)CC2)c1 (stereo not given) 95%
COC(=O)c1ccc(C(=O)OC)c(NC(=S)N2CCN(c3ccc(F)cc3)CC2)c1 98%
O=C(O)C(c1ccccc1)N1C(=O)/C(=C\c2ccc(-c3cccc(Cl)c3)o2)SC1=S (stereo not given) 85%
Cc1ccccc1N(C(=O)CNC(=O)c1cccs1)C(C(=O)NC1CCCC1)c1ccncc1 (stereo not given) 98%
CCOC(=O)C1(Cc2ccccc2C(F)(F)F)CCN(C(=O)c2cc(C)n(C)n2)CC1 91%
OC(COc1cccc2ccccc12)CN1CCN(c2ccccn2)CC1 (stereo not given) 105%
Cn1c(C(=O)N2CCCC(C(=O)NCc3ccccc3)C2)cc2sccc21 (stereo not given) 102%
COC(=O)C(C)n1cnc2c(nnn2-c2ccc(F)cc2)c1=O (stereo not given) 94%
Cc1c(CCO)sc[n+]1CC(=O)OC12CC3CC(CC(C3)C1)C2 97%
CCC(C(=O)NCc1cccnc1)n1nc(C)c2sc3ccccc3c2c1=O (stereo not given) 103%
Cc1ccc(NC(=S)N(CCCN2CCC(C)CC2)Cc2ccco2)cc1 107%
COc1ccc(N2CCN(CCNC(=O)Nc3cc(Cl)ccc3Cl)CC2)cc1 113%
CCCCCCCCCCCCN1[C@@H](CC(C)=O)c2cc(F)cc(F)c2S1(=O)=O 103%
CCC(C(=O)OCCN(CC)CC)c1ccccc1 (stereo not given) 101%
Cc1ccc(S(=O)(=O)N(C)CC(=O)NCCc2c[nH]c3ccccc23)cc1 107%
CC(C)(C)n1nc(Cc2cccc3ccccc23)c(C#N)c1N 98%
CN(C)CCN(C(=O)C1=COCCO1)c1nc2ccc(Cl)cc2s1 111%
CCC(C)Sc1nc2c(c(=O)[nH]c(=O)n2C)n1CC(O)COc1cccc2ccccc12 (stereo not given) 107%
O=C(NCC(=O)N(c1ccccc1)C(C(=O)NCC1CCCO1)c1ccccc1)c1cccs1 (stereo not given) 103%
CCC(C)NC(=O)C1c2ccccc2Oc2ccccc21 (stereo not given) 72%
COc1cccc(NC(=O)NCc2ccc(F)cc2)c1 98%
O=C(CN1CCN(S(=O)(=O)c2cc(Cl)ccc2Cl)CC1)c1ccc(O)c(O)c1 97%
CC1(C)c2[nH]c3ccccc3c2C[C@H]2C(=O)N(N)CC(=O)N21 110%
Cc1ccc2c(C)c(C(=O)N(C)Cc3ccncn3)oc2c1C 98%
CCN(CC)CCC(c1cc(OC)c(OC)c(OC)c1)c1c(OC)cc(OC)c2c(-c3ccccc3)cc(=O)oc12 (stereo not given) 90%
Cc1ccc2c(c1)N(CC(=O)N1CCC(O)CC1)C(=O)CO2 94%
COc1ccc2c(c1)CCNC2Cc1ccc(OC)c(O)c1 (stereo not given) 96%
O=c1[nH]cccc1-c1nc2ccccc2n1Cc1ccc(Cl)cc1 105%
Cc1ccccc1CN1C(=O)c2ccccc2Sc2ccc(C(=O)NCCCN3CCOCC3)cc21 110%
CCOC(=O)c1c(-c2ccc(-c3ccccc3)cc2)csc1NC(=O)CCC(=O)O 97%
O=C1N[C@@H](Cc2ccccc2)C(=O)N2[C@@H]3N(S(=O)(=O)c4ccc(F)cc4)c4ccccc4[C@]3(Br)C[C@@H]12 98%
CCn1ccnc1CN(C)C(=O)c1ccc2nc(Cc3ccc(OC)cc3)oc2c1 103%
CC(=O)N1CC(=O)N(CC(=O)Nc2ccc(Br)cc2)C1=S 97%
CC(=O)[C@@]12O[C@@H]1C[C@H]1[C@@H]3CC[C@H]4C[C@@H](O)CC[C@]4(C)[C@H]3CC[C@@]12C 107%
COC(=O)CN1C(=O)C(C)(C)Oc2ccc(C(=O)Nc3cccc(OC)c3)cc21 108%
O=C(Cn1cnc([N+](=O)[O-])n1)NCCc1ccccc1 100%
CCc1ccc2nc(N(CCCN(C)C)C(=O)c3ccc4c(c3)OCCO4)sc2c1 116%

Binding response (% of control), active:
c1ccc(CN2CCC(N=C3NN=C(c4ccc5c(c4)OCCO5)CS3)CC2)cc1 154%
CN(C)CCCN(C(=O)c1ccc(S(=O)(=O)N2CCCCCC2)cc1)c1nc2ccc(Br)cc2s1 237%
O=C(c1ccco1)N1CCN(c2cccc(Cl)c2)CC1 -2% [inhibitor]
COc1cc(-c2nnc(Cn3cc(C(F)(F)F)ccc3=O)o2)cc(OC)c1OC 3% [inhibitor]
Cc1ccc(S(=O)(=O)/N=S(\C)C(C)C)cc1 (stereo not given) 2% [inhibitor]
Fc1ccc(-c2ccc(CNCc3ccccn3)o2)cc1Cl 140%
CCN(CC)C(=O)CC(c1ccc2c(c1)OCO2)c1c(OC)cc(OC)c2c(-c3ccccc3)cc(=O)oc12 (stereo not given) 143%
CCN1/C(=C\c2ccc3ccccc3[n+]2CC)Sc2cc(C)ccc21 20% [inhibitor]
COCC(C)NC(=O)COc1nncc2ccccc12 (stereo not given) 40% [inhibitor]
Cc1cccc(NC(=O)Nc2cccc(Oc3c(F)c(F)c(F)c(F)c3F)c2)c1 235%
CC(=O)N(C)c1ccc(NC(=O)C(F)(F)F)cc1 -2% [inhibitor]
COc1cccc(Nc2ncccc2C(=O)O)c1 4% [inhibitor]
CCC(C)OC(=O)C(C)Oc1ccc(-c2ccccc2)cc1 (stereo not given) 2% [inhibitor]
COc1ccccc1OCCNCC(O)COc1cccc2[nH]c3ccccc3c12 (stereo not given) 166% and 155% and 213%
O=C(Nc1cccc(-c2cccc(Cl)c2)c1)C1CCN(C2CCC2)CC1 151%
O=C(Nc1ccc2ccccc2c1)Nc1ccc2snnc2c1 158%
Cc1cc(C)c(NC(=O)C[N+](C)(C)CC(O)COc2cccc3ccccc23)c(C)c1 (stereo not given) 149%
COCCNC(=S)N/N=C/c1c(C)[nH]c2ccccc12 24%
O=C(Cc1csc(Nc2nc(=S)[nH]c3ccccc23)n1)NCCCN1CCN(c2cccc(Cl)c2)CC1 150%
Cc1onc(-c2ccccc2Cl)c1C(=O)OCC(=O)c1ccccc1 -2% [inhibitor]
